A selection: hits, their analogues and other compounds. The true share with any hit is near 1.5%.
NALP1 yeast inh: NALP1 inflammasome inhibitors in reconstituted yeast, colorimetric, S. cerevisiae, triplicate retest | S. cerevisiae NALP1/ASC/caspase-1 growth, X-gal OD620, 72 h | inhibition, % at 10 µM | 280,000 tested, 0.61% active | AID 2071, 2009; in the data active = inhibition mostly above about 24%, no sharp cut-off; inactive = mostly below about 32%
Efflux pump inh: inhibitors of Candida efflux pumps in yeast, primary screen, S. cerevisiae, Nile Red, multiplex; S. cerevisiae Candida pump triplex; inhibition, % at 10 µM; 330,000 tested, 0.44% active;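 active = plate passing quality check with inhibition over a set limit, or well fluorescence over plate mean plus 4 SD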;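 also: Nile Red retained in pooled yeast measured as flow cytometry median fluorescence; higher means more Nile Red kept so more efflux inhibition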
PolyA inhibitor: polyadenylation inhibitors in yeast reporter cells, primary screen, luminescence, S. cerevisiae; activity score, % at 12 µM; S. cerevisiae SKY197-pL101 polyadenylation reporter, beta-gal luminescence; efflux-impaired pdr1/pdr3 knockout yeast; score 100 = 6 SD above DMSO; 300,000 tested, 0.02% active;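 active = lowest replicate activity score at least 50, where 100 means six control SD above control mean; inconclusive = lowest score under 50 but half or more replicates reach 50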;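 also: yeast exposed to compound for 9 h at 30 °C; higher score means more reporter readthrough which indicates perturbed polyadenylation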
GASC-1 inh: inhibitors of GASC-1 histone demethylase, primary screen, biochemical, fluorescence, DELFIA europium; Lysine-specific demethylase 4C (Homo sapiens), Q9H3R0; GST-JMJD2C(1-420) H3K9me3 demethylation; inhibition, % at 2.35 µM; 330,000 tested, 0.069% active; AID 2099, 2009;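 active = more than half of a compound's replicate wells show inhibition beyond 50%, single wells judged on their own value; inconclusive = some, but no more than half, of replicates pass 50% inhibition; inactive = no replicate passes 50% inhibition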;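 also: signal counts dimethyl H3K9 product captured on neutravidin plate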
Target sequence (Q9H3R0 1-420 limits assumed): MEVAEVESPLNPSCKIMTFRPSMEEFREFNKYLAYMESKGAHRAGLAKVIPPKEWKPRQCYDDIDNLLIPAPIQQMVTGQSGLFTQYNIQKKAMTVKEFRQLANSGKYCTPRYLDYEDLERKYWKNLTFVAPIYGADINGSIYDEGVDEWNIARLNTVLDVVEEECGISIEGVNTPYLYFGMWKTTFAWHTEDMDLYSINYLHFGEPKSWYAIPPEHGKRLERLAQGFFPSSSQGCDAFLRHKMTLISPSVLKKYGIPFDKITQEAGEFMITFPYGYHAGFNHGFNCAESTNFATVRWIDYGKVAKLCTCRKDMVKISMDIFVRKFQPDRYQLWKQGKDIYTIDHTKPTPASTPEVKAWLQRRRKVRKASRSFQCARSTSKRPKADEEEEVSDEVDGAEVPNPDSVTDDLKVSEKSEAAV
NALP3 yeast inh: NALP3 inflammasome inhibitors in reconstituted yeast, primary screen, luminescence, uHTS | AID 2825, 2010 | inhibition, % at 10 µM | Yeast reconstituted NLRP3/ASC/caspase-1, beta-gal luminescence, 24 h | 330,000 tested, 0.39% active;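 active = inhibition of 50% or more; inactive = inhibition below 50%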
HDAC3 inhib: HDAC3 deacetylase inhibitors, primary screen, biochemical, fluorescence, cell-free homogeneous. Histone deacetylase 3 (Homo sapiens), O15379. recombinant HDAC3, fluorogenic peptide/trypsin coupled. inhibition, % at 8.3 µM. 320,000 tested, 0.15% active. AID 2718, 2010; in the data active = inhibition above about 26%, passing the limit was not always enough; inconclusive = no clear call, values can overlap the other calls
A number is an active result; i = inactive; ? = inconclusive; nt = no result given.

SMILES	NALP1 yeast inh	Efflux pump inh	PolyA inhibitor	GASC-1 inh	NALP3 yeast inh	HDAC3 inhib
CCOC(=O)C1CCCN(C(=O)C2CCN(S(=O)(=O)c3c(C)noc3/C=C/c3ccccc3F)CC2)C1 (centres undefined)	i	i	i	?	i	i
COc1ccc(C(=O)O/N=C(/c2ccccc2)c2ccncc2)cc1	i	i	i	i	i	44
COc1ccc(OCc2cc(C(=O)N3CCC(OC)CC3)no2)c2ccccc12	i	i	i	i	i	i
COc1ccc(N(C(C)=O)C2C=CS(=O)(=O)C2)c(OC)c1 (centres undefined)	39	i	i	i	i	i
c1ccc(-c2cccc(-c3ccccn3)n2)nc1	51	i	i	i	i	i
CC(C)CN=Cc1c(O)c([N+](=O)[O-])cc2oc3c(c12)CCCC3	50	i	i	i	i	i
Cc1ccccc1NC1=C/C(=N\S(=O)(=O)c2ccc(C(=O)O)cc2)c2ccccc2C1=O	i	i	i	i	i	i
Oc1c(Cl)cc(Cl)c2c1NCCC2	53	nt	i	i	i	nt
O=[N+]([O-])c1cccc(C2(O)COc3ccccc3O2)c1 (centres undefined)	i	i	i	i	i	i
O=C(CC1NCCNC1=O)Nc1ccc([N+](=O)[O-])cc1 (centres undefined)	32	i	i	i	i	i
CCCCOc1ccc(C(=O)CCN2CCCCC2)cc1	46	i	i	i	i	i
O=C(CC1Sc2ncnn2C1=O)Nc1ccc(Cl)cc1 (centres undefined)	i	i	i	i	i	i
O=C(c1cn(-c2ccccc2)nc1-c1ccc(F)cc1)N1CCOCC1	i	i	i	i	i	i
COc1ccc2ccccc2c1C1CC(=O)N2CN(Cc3ccco3)CSC2=C1C#N (centres undefined)	i	i	i	i	i	44
COc1ccc2cc(C3OCCO3)c(Cl)nc2c1	i	i	i	i	i	i
COC(=O)c1cc(CSc2nc3ccccc3c(=O)n2C)oc1C	24	i	i	i	i	i
O=C(Nc1ccc(S(=O)(=O)N2CCOCC2)cc1)c1ccc(Br)o1	i	i	i	i	i	nt
COCCCC1CCN(Cc2cn[nH]c2-c2cc(OC)c(OC)c(OC)c2)CC1	26	i	i	i	i	i
CC(C)(C)C(=O)COC(=O)c1ccccc1O	37	i	i	i	i	i
C[C@H](CO)N1C[C@H](C)[C@@H](CN(C)Cc2ccncc2)Oc2ccc(NC(=O)CCCCCC(=O)Nc3ccccc3N)cc2C1=O	nt	i	nt	i	i	90
Cc1csc(C(=O)O)c1NC(=O)c1cccc([N+](=O)[O-])c1	i	i	i	i	i	i
O=C(CCNC(=O)c1ccco1)NCCc1ccc(Cl)cc1	38	i	i	i	i	i
CCOC(=O)C(NC(=O)CC)(Nc1ccc(S(N)(=O)=O)cc1)C(F)(F)F (centres undefined)	i	i	i	i	i	i
CC(/C=C/c1ccccc1)=N/NC(=O)c1nc2nc(C)cc(C)n2n1	i	i	i	i	i	nt
CCOC(=O)c1ccc(NC(=O)CC2Sc3ncnn3C2=O)cc1 (centres undefined)	93	i	i	i	i	i
SMILES	NALP1 yeast inh	Efflux pump inh	PolyA inhibitor	GASC-1 inh	NALP3 yeast inh	HDAC3 inhib
COCC1CCN(Cc2cn[nH]c2-c2cc(OC)c(OC)c(OC)c2)CC1	i	i	i	i	i	i
CC(=O)/C=C\c1cn(-c2ncc(C(F)(F)F)cc2Cl)c2ccccc12	i	i	i	i	i	i
COc1ccc(NC(=O)c2cc(C)cc(C)c2)cc1S(=O)(=O)N1CCCCC1	nt	i	nt	i	i	i
COc1ccccc1N1CCN(CC(O)COc2ccc3c(c2)OCO3)CC1 (centres undefined)	23	i	i	i	i	i
Cc1cc(C)c(OCCCn2ccnc2)c(C)c1	i	i	i	i	i	i
Cc1noc(C)c1-c1nnc(-c2ccc(OC(F)(F)F)cc2)o1	i	i	i	i	i	i
CCOC(=O)c1ccc(S(=O)(=O)N2CCN(CCc3ccncc3)CC2)cc1	nt	i	nt	i	i	i
Cc1ccc(NC(=O)CC2NCCNC2=O)cc1 (centres undefined)	i	i	i	i	i	i
CN(CC(=O)Nc1cccc(F)c1)C(=O)COc1cccc2c1OC(C)(C)C2	32	i	i	i	i	i
COc1ccc(C2N(c3cc(Cl)ccc3OC)C(=O)C3CCCN32)cc1 (centres undefined)	41	i	i	i	i	i
CC(=O)Oc1oc(-c2ccccc2)nc1/C=N/c1ccccn1	i	i	i	i	i	84
COc1cc2c3nnc(-c4ccc(F)cc4)c-3cn(Cc3ccc(F)cc3)c2cc1OC	35	i	i	i	i	i
CCOc1ccc(C(=O)NCc2ccc3c(c2)OCO3)cc1OCC	i	i	i	i	i	i
O=C(N/N=C/C(Cl)=C/c1ccccc1)c1ccco1	i	i	i	i	i	i
Cc1ccc(C2/C(=C(/O)c3ccc(Cl)cc3)C(=O)C(=O)N2CC2CCCO2)o1 (centres undefined)	i	i	i	i	i	i
O=[N+]([O-])c1c(Nc2ccccc2)ccc2nonc12	i	i	i	i	i	i
N#C/C(C(N)=O)=C1/SC=C(c2ccccc2)N1c1ccccc1	37	i	i	i	i	i
Cc1c(C)[n+](=O)c(-c2ccc(F)cc2)c(C)n1[O-]	i	i	i	i	i	i
COc1cc(OC)c(-c2c3cc(O)c(=O)cc-3oc3cc(O)c(O)cc23)cc1OC	i	i	nt	i	i	i
Cc1cc(C)n(C(C[N+](=O)[O-])c2ccc(Cl)cc2)n1 (centres undefined)	101	i	i	i	i	i
COc1ccccc1OCC(=O)NCCSCc1cccc(Cl)c1	48	i	i	i	i	i
CCn1ncc(-c2cc(C(=O)O)no2)c1C	i	i	i	i	i	47
Cn1c(SCC(=O)OCc2ccccc2)nnc1-c1ccco1	44	i	i	i	i	i

Compound activity: PubChem, several laboratories
